Calls of active or inactive are those of the source. The calls were made as follows: active = hit-call score of the fitted dose curve at least 0.9, where 1 is the maximum; inactive = score below 0.9.
Tests used:
[1] = ATG_CRE_CIS: Attagene CIS-FACTORIAL HepG2 Assay for human cAMP Responsive Element (CRE) binding protein 3 (AID 2282926); settings: HepG2 CRE cis-reporter, Attagene multiplexed mRNA; actives raise or lower the signal
In short: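 Transfected HepG2 were treated for 24 hours, then RNA was extracted and reporter cDNA amplified with sequence-specific primers. Labelled fragments were separated by capillary electrophoresis, and the CRE signal was fitted bidirectionally with DMSO as baseline.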

[2] = molecular target: CCAAT/enhancer-binding protein beta (Homo sapiens) (UniProt P17676); assay: ATG_C_EBP_CIS: Attagene CIS-FACTORIAL HepG2 Assay for human CCAAT/Enhancer Binding Protein (C/EBP) beta (AID 2282927); settings: HepG2 Attagene cis-factorial transcription factor reporter; actives raise or lower the signal
CCAAT/enhancer-binding protein beta (Homo sapiens), sequence (P17676 whole entry, looked up): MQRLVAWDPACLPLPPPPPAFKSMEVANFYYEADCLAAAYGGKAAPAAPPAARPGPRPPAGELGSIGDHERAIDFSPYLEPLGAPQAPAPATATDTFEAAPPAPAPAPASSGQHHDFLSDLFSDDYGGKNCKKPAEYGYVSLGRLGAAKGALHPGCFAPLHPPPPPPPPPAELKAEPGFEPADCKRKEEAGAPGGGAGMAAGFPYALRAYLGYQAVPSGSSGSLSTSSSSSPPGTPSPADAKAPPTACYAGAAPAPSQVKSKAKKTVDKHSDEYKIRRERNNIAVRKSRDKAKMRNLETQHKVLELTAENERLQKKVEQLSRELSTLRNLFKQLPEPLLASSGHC
In short: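 Following a 24 h incubation with test chemical, transfected HepG2 cells yielded RNA whose reporter transcripts were quantified by RT-PCR and fluorescent capillary electrophoresis, with DMSO serving as baseline for bidirectional fitting.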

[3] = ATG_CMV_CIS: Attagene CIS-FACTORIAL HepG2 Assay for human CMV (Internal Marker) (AID 2282928); settings: HepG2 CMV promoter reporter, transcription factor profiling; actives raise or lower the signal;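 also: endpoint acts as a background internal control marker rather than a target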
In short: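 Cell system: HepG2, transiently transfected multiple reporter units under cis promoters. Exposure: 24 h. Detection: RT-PCR, FAM labeling, HpaI digestion, capillary electrophoresis. Analysis: bidirectional, DMSO baseline.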

[4] = ATG_DR4_LXR_CIS: Attagene CIS-FACTORIAL HepG2 Assay for human Liver X Receptor (LXR), DR4 submotif (AID 2282929); settings: HepG2 Attagene DR4 cis-reporter, mRNA transcription; actives raise or lower the signal
In short: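 Fluorescence intensity of labelled reporter cDNA fragments, separated by capillary electrophoresis, gives the signal. HepG2 cells bearing cis-regulated reporter constructs were treated 24 h; activity fitted bidirectionally relative to DMSO negative control.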

[5] = molecular target: Aryl hydrocarbon receptor (Homo sapiens) (UniProt P35869); assay: ATG_Ahr_CIS: Attagene CIS-FACTORIAL HepG2 Assay for human Aryl Hydrocarbon Receptor (Ahr) (AID 2282930); settings: HepG2 AhR cis-factorial reporter transcription; actives raise or lower the signal
Aryl hydrocarbon receptor (Homo sapiens), sequence (P35869 whole entry, looked up): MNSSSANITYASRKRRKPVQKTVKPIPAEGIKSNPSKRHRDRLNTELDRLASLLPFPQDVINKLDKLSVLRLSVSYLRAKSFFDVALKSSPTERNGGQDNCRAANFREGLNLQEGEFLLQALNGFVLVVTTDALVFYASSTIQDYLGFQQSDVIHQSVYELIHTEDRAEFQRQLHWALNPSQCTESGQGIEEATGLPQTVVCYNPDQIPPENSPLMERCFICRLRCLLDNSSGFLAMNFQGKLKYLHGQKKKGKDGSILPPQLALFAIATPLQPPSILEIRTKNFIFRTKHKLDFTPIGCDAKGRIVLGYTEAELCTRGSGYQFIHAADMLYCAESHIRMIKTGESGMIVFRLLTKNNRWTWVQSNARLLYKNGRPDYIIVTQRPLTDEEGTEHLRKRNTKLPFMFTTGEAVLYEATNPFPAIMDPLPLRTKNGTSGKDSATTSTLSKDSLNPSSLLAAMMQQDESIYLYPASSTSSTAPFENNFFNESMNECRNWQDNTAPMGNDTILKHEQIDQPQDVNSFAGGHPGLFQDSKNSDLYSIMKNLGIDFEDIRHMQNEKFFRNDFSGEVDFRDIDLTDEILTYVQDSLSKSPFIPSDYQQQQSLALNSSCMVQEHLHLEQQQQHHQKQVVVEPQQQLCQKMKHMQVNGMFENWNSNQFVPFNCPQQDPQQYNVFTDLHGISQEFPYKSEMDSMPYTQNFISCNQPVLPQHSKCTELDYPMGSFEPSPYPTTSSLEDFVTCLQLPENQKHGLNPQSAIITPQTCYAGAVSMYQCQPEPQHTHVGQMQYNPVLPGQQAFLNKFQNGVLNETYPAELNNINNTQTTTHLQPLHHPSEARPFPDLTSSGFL
In short: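 Values derive from bidirectional fitting against DMSO negative control. Underlying signal: cis-element reporter mRNA in transiently transfected HepG2, harvested 24 h post-dose and measured by RT-PCR plus capillary electrophoresis.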

[6] = ATG_AP_1_CIS: Attagene CIS-FACTORIAL HepG2 Assay for human Activator Protein 1 (AP-1) (AID 2282931); settings: HepG2 Attagene cis-factorial AP-1 reporter mRNA; actives raise or lower the signal
In short: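 Multiplexed HepG2 reporter assay, 24 h dosing. mRNA induction detected by RT-PCR plus capillary electrophoresis. Activity fitted in both directions against DMSO.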

[7] = ATG_AP_2_CIS: Attagene CIS-FACTORIAL HepG2 Assay for human Activator Protein 2 (AP-2) (AID 2282932); settings: HepG2 AP-2 cis-reporter, Attagene transcription factor profiling; actives raise or lower the signal
In short: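 Bidirectional curve fitting against DMSO was applied to reporter mRNA signals from HepG2 cells 24 h after dosing. Cis-promoter reporter units, transiently transfected, were read by RT-PCR plus capillary electrophoresis.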

[8] = ATG_BRE_CIS: Attagene CIS-FACTORIAL HepG2 Assay for human Bone Morphogenetic Protein (BMP) Response Element (BRE) (AID 2282933); settings: HepG2 BMP response element reporter, Attagene transcription factor profiling; actives raise or lower the signal
In short: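 Multiplexed cis-reporter assay, HepG2, 24 h exposure. mRNA from reporter units quantified via RT-PCR/CE; DMSO baseline; bidirectional curve fit.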

[9] = molecular target: Transcription factor E2F1 (Homo sapiens) (UniProt Q01094); assay: ATG_E2F_CIS: Attagene CIS-FACTORIAL HepG2 Assay for human E2F Transcription Factor 1 (AID 2282935); settings: HepG2 Attagene cis-reporter, E2F reporter RNA transcripts; actives raise or lower the signal
Transcription factor E2F1 (Homo sapiens), sequence (Q01094 whole entry, looked up): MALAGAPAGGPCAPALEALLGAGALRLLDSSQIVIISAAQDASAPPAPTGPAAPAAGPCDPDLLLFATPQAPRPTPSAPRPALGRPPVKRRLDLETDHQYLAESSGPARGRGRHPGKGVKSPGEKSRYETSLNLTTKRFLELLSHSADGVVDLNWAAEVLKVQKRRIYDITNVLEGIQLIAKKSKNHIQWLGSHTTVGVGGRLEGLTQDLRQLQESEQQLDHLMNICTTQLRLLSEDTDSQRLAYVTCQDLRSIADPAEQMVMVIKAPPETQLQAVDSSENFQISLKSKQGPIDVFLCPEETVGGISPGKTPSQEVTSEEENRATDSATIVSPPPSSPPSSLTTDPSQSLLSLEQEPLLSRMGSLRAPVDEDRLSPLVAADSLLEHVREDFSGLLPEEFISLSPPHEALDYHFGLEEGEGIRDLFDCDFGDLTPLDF
In short: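 Multiplexed cis-reporter assay: HepG2, transient transfection, 24 h dosing, mRNA quantitation by labeled RT-PCR and CE.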

[10] = ATG_E_Box_CIS: Attagene CIS-FACTORIAL HepG2 Assay for human Enhancer Box (E-box) (AID 2282936); settings: HepG2 E-box cis-reporter transcription, actives raise or lower the signal
In short: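 Multiplexed CIS reporter system in transiently transfected HepG2 cells measures native transcription factor activity. Reporter RNA after 24 h exposure is profiled by RT-PCR-capillary electrophoresis.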

[11] = ATG_M_61_CIS: Attagene CIS-FACTORIAL HepG2 Assay for M61 Transcription Factor (Internal Marker) (AID 2282937); settings: HepG2 Attagene CIS-FACTORIAL M61 internal marker reporter; actives raise or lower the signal
In short: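 Endogenous transcription factor activity in HepG2 is read through transiently transfected cis-element reporter units. After 24 h dosing, RNA undergoes reverse transcription, PCR and primer extension with 6-FAM before capillary electrophoresis; DMSO-referenced bidirectional fit.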

[12] = ATG_EGR_CIS: Attagene CIS-FACTORIAL HepG2 Assay for human Early Growth Response 1 (EGR1) (AID 2282938); settings: HepG2 Attagene CIS-FACTORIAL EGR reporter mRNA; actives raise or lower the signal
In short: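 Activity is taken as induction or loss of reporter mRNA versus DMSO, fitted bidirectionally. Transcripts from cis-regulated reporter units in transiently transfected HepG2 were measured after 24 h by RT-PCR with capillary electrophoresis.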

[13] = ATG_M_19_CIS: Attagene CIS-FACTORIAL HepG2 Assay for M19 Transcription Factor (Internal Marker) (AID 2282939); settings: HepG2 Attagene CIS-FACTORIAL M19 internal marker reporter; actives raise or lower the signal
In short: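 Signals come from fluorescence of labelled reporter-specific PCR fragments resolved by capillary electrophoresis, following 24 h treatment of HepG2 cells transfected with cis-promoter reporter units; activity was fitted in both directions relative to DMSO.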

[14] = ATG_ERE_CIS: Attagene CIS-FACTORIAL HepG2 Assay for Estrogen Response Element (ERE) (AID 2282940); settings: HepG2 ERE cis-reporter, Attagene RNA transcript; actives raise or lower the signal
In short: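 Fluorescence of capillary-separated, FAM-labelled reporter cDNA fragments indicates reporter mRNA levels in HepG2 cells exposed to chemicals for 24 h. Transient transfection with cis-regulated units; data fitted in both directions against DMSO.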

[15] = ATG_Ets_CIS: Attagene CIS-FACTORIAL HepG2 Assay for human Erythroblast Transformation Specific (ETS) (AID 2282941); settings: HepG2 ETS cis-reporter transcription, actives raise or lower the signal
In short: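 After transient cis-reporter transfection, HepG2 cells receive test chemical for 24 h. Reporter mRNA levels, measured by RT-PCR and capillary electrophoresis fluorescence, are analysed bidirectionally relative to the DMSO baseline.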

[16] = molecular target: Hepatocyte nuclear factor 3-beta (Homo sapiens) (UniProt Q9Y261); assay: ATG_FoxA2_CIS: Attagene CIS-FACTORIAL HepG2 Assay for human Forkhead box A2 (FOXA2) (AID 2282942); settings: HepG2 cis-reporter transcription factor activity, 24 h; actives raise or lower the signal
Hepatocyte nuclear factor 3-beta (Homo sapiens), sequence (Q9Y261 whole entry, looked up): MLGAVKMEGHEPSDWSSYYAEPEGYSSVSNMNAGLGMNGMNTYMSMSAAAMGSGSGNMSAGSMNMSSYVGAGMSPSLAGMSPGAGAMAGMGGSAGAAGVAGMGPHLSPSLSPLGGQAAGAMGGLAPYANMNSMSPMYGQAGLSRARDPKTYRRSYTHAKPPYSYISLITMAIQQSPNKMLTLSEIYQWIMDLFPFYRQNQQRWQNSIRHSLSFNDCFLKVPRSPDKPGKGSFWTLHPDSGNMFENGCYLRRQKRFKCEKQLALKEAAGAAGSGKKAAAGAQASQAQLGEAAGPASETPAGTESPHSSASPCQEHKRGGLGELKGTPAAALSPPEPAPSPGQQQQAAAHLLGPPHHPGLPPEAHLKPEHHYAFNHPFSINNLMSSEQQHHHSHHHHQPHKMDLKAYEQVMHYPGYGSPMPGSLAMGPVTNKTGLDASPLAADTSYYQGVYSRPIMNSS
In short: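 Reporter transcript induction is measured by fluorescence after capillary electrophoresis of RT-PCR products from HepG2 cells exposed 24 h. Cis-regulated reporter units report endogenous factor activity; curves fitted both directions against DMSO.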

[17] = ATG_FoxO_CIS: Attagene CIS-FACTORIAL HepG2 Assay for human Forkhead box O (FoxO) (AID 2282943); settings: HepG2 Attagene cis-reporter, FoxO element, mRNA; actives raise or lower the signal
In short: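 Values reflect reporter mRNA induction or loss in HepG2 cells 24 h post-dosing, fitted bidirectionally with DMSO as negative control and baseline. Detection used RT-PCR and fluorescence capillary electrophoresis.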

[18] = ATG_GLI_CIS: Attagene CIS-FACTORIAL HepG2 Assay for human Zinc Finger Protein GLI1 (AID 2282945); settings: HepG2, Attagene cis-factorial reporter mRNA, GLI element; actives raise or lower the signal
In short: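 HepG2 cells transiently transfected with cis-promoter multiplexed reporter units report endogenous transcription factor activity. After 24 h chemical exposure, reporter mRNA was quantified by RT-PCR, 6-FAM labelling, HpaI digestion and capillary electrophoresis, with bidirectional fitting against DMSO.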

[19] = ATG_GATA_CIS: Attagene CIS-FACTORIAL HepG2 Assay for human GATA Binding Protein (AID 2282944); settings: HepG2 GATA cis-element reporter, Attagene multiplex mRNA; actives raise or lower the signal
In short: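 After transfecting HepG2 cells with multiple cis-regulated reporter units, chemicals are dosed for 24 h; isolated RNA undergoes RT-PCR and fluorescent labeling before capillary electrophoresis, with activity expressed against DMSO.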

Measured: AC50

COc1ccc(Nc2ccccc2)c(C)c1
active: [3] 100 µM | [4] 46 µM | [6] 139 µM | [8] 149 µM | [14] 19.6 µM
not listed: [19]
inactive: all other assays above

C[C@H]1C[C@H]2[C@@H]3CCC4=CC(=O)C=C[C@]4(C)[C@@]3(F)[C@@H](O)C[C@]2(C)[C@@]1(O)C(=O)COP(=O)(O)O
inactive: all assays above

COc1cc(C(C)(C)C)c(O)c(C(C)(C)C)c1
not listed: [14] | [19]
inactive: all other assays above

Clc1ccc(Cl)c(Cl)c1Cl
active: [5] 31.7 µM
not listed: [14]
inactive: all other assays above

Cc1c(Cl)c(=O)oc2cc(O)ccc12
active: [2] 129 µM | [3] 63 µM
not listed: [14] | [16]
inactive: all other assays above

c1ccc2[nH]ccc2c1
active: [5] 14.6 µM
not listed: [14] | [19]
inactive: all other assays above

OCCOCCOCCOCCO
active: [5] 40.5 µM
not listed: [16] | [19]
inactive: all other assays above

CC(C)[C@@H]1CC[C@@H](C)CC1=O
not listed: [14]
inactive: all other assays above

CCCCCCOC(=O)CC
not listed: [15]
inactive: all other assays above

CCCCCCCCCCCCN
active: [4] 10.2 µM
not listed: [14] | [16]
inactive: all other assays above

CC(=O)C(C)=O
active: [3] 40.6 µM
not listed: [14]
inactive: all other assays above

CC(C)[C@H]1CC[C@@H](C)CC1=O
not listed: [14]
inactive: all other assays above

CC(O)C(C)O (centres undefined)
not listed: [14]
inactive: all other assays above

COC(=O)OC
not listed: [14]
inactive: all other assays above

Cc1cccc(C)c1C
not listed: [14]
inactive: all other assays above

O=[N+]([O-])c1cc(C(F)(F)F)ccc1Cl
not listed: [14]
inactive: all other assays above
